One may read the inhibition as the drop in the measured response relative to a control, in per cent.

About 65 (0.03%) of roughly 200,000 compounds were called active. The sample as a whole holds a higher share of actives than the screen did. Values without a mark were called inactive.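 How the source made its calls: active means over 50% inhibition of tissue-nonspecific alkaline phosphatase at 20 µM in the single-dose screen; inactive means the rest.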

Alkaline phosphatase, tissue-nonspecific isozyme (Homo sapiens), sequence (P05186 whole entry, looked up): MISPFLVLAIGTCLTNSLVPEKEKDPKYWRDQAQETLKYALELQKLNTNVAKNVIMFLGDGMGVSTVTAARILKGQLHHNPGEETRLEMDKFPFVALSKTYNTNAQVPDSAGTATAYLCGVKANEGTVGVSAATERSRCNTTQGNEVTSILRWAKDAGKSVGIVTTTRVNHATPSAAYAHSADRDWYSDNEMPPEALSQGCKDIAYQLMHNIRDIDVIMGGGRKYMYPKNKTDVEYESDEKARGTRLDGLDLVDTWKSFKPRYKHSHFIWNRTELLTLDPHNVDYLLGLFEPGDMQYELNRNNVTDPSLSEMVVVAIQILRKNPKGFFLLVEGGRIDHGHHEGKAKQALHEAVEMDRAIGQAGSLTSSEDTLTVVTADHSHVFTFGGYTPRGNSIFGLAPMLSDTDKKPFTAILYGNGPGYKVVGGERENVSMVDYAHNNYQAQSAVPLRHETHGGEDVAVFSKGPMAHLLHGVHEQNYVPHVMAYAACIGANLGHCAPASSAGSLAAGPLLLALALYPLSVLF

This experiment addresses Alkaline phosphatase, tissue-nonspecific isozyme (Homo sapiens) (UniProt P05186). As to the kind of experiment: blockers of alkaline phosphatase TNAP activity – biochemical, luminescent, high phosphate acceptor level, uHTS, primary screen (AID 1135).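 Further: plate controls were DMSO wells for no effect and EDTA-quenched wells as full inhibition for full effect.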 The note with it: purified TNAP, CDP-star luminescence, 1 M DEA; at 20 µM; hits give high values.
Take `CC(C)(C)NC(=O)CN(C(=O)c1ccc(Cl)nc1)c1cccc2ccccc12`: the inhibition is -2.9%.

As for `C#CCCCc1nc2ccccc2c(=O)n1N`, the inhibition was -3.7%.

As for `O=C(CCc1ccc(S(=O)(=O)N2CCOCC2)cc1)NN=C1CCCCCCC1`, the inhibition was -2%.

As to `COc1ccc(C2CC(c3ccccc3)=NN2C(=O)c2ccc(Cl)c([N+](=O)[O-])c2)cc1` (configuration not stated), the inhibition was 0.4%.

As to `CCn1c(SCC(=O)Nc2nc(C)cs2)nnc1C(C)NC(=O)c1ccccc1` (configuration not stated), the inhibition is -5.3%.

Take `CCCC(=O)NC(=S)Nc1ccc(CN2CCOCC2)cc1`: the inhibition was -4.1%.

For the compound `CCOc1ccc(S(=O)(=O)Nc2ccncc2)c(C)c1C`, the inhibition is -3.2%.

Consider `Cc1ccc(OCC(=O)NC(C)c2ccccc2)c([N+](=O)[O-])n1` (configuration not stated), for which the inhibition was -1.6%.

With `CCOc1ccc(CCN2C(=O)c3cccnc3C2=O)cc1OCC`, the inhibition was 2.6%.

`O=C(CCCCCNC(=O)c1ccccc1)N/N=C/c1ccccc1`: the inhibition is -6.8%.

For `CC(C)OC(=O)Cn1nc(C(F)(F)F)c2c1CCCC2`, the inhibition was -1.6%.

Consider `CC(=O)Nc1sc2c(c1C(c1cccc(F)c1)N1CCN(CCO)CC1)CCCC2` (configuration not stated), for which the inhibition was -3.5%.

As to `CN(C)c1ccc(/C=N/Nc2cc(N3CCOCC3)nc(N3CCOCC3)n2)cc1`, the inhibition was -5.4%.

As for `CCOn1c(=O)c(=O)n(O)c2ccccc21`, the inhibition is -6.3%.

As for `CC(C)(C)n1nc2c(c1NC(=O)c1cc3ccccc3o1)CSC2`, the inhibition was -7.4%.

`CC(CCc1ccccc1)NCC(O)c1cccc([N+](=O)[O-])c1` (configuration not stated): the inhibition is -4.1%.

As to `Cc1[nH]c2ccccc2c1C(=O)COC(=O)c1c(-c2ccccc2)noc1C`, the inhibition is -2.1%.

Turning to `CCN(C(=O)CSc1nc2ccccc2n1CC)C1CCS(=O)(=O)C1` (configuration not stated), the inhibition was -1.3%.

Take `CCN1CCN(c2cc3nc(C)n(Cc4ccccc4)c(=O)c3cc2NC(=O)c2ccccc2F)CC1`: the inhibition is -2.8%.

`CCN1CCN(C(C(=O)NC2CCCC2)c2cc3c(cc2[N+](=O)[O-])OCO3)CC1` (configuration not stated): the inhibition is -2.4%.

In the case of `Cc1no[n+]([O-])c1COc1ccccc1/C=C1\NC(=S)NC1=O`, the inhibition is 0.1%.

For `CCCCn1c(N)c(N(CC)C(=O)/C=C/c2ccco2)c(=O)[nH]c1=O`, the inhibition was 1.1%.

`CCNS(=O)(=O)c1ccc(NC(=O)c2cncc(Br)c2)cc1`: the inhibition was -1%.

Consider `CC(=O)c1cnc(SCC(=O)O)nc1C`, for which the inhibition was -1.6%.

For `CCCCC(CC)CNC(=O)CCCCn1c(=O)[nH]c2ccsc2c1=O` (configuration not stated), the inhibition is -0.9%.

Consider `CC(=O)N/N=C/c1cc2c(cc1[N+](=O)[O-])OCO2`, for which the inhibition is 2.5%.

Consider `O=C(NNc1c2ccccc2nc2ccccc12)c1cc2ccccc2cc1O`, for which the inhibition was 26.1%.

Consider `COc1cc(C(=O)Nc2cc(C(F)(F)F)ccc2-n2cncn2)cc(OC)c1OC`, for which the inhibition is -1.7%.

For the compound `Cc1ccc(/C(N)=N/OC(=O)COc2ccc(Cl)c(C)c2)cc1`, the inhibition is -6.6%.

Turning to `O=c1c(-c2ccccc2)coc2cc(O)ccc12`, the inhibition is -6.9%.

Consider `CCCCNC(=O)C1CCC(CNS(=O)(=O)c2ccc(NC(C)=O)cc2)CC1` (configuration not stated), for which the inhibition is -2.5%.

Regarding `O=C(O)c1ccc(NS(=O)(=O)c2ccc3c(c2)C(=O)c2cc(S(=O)(=O)Nc4ccc(C(=O)O)cc4)ccc2-3)cc1`, the inhibition was 2.8%.

As to `CN(C)S(=O)(=O)c1ccc(N2CCCC2=O)c([N+](=O)[O-])c1`, the inhibition is -2.1%.

On to `Cc1cc(C)c(NC(=O)c2oc3ccccc3c2COc2ccccc2)c(C)c1`, for which the inhibition is 0.7%.

On to `CCNC(=O)CC1C(=O)N(c2ccc(F)cc2)C(=O)N1CCc1sccc1C` (configuration not stated), for which the inhibition is 3.2%.

Turning to `CCN(CC)P(=O)(Nc1ccc(SC(F)F)cc1)c1ccc(N(C)C)cc1NC(=O)c1ccco1` (configuration not stated), the inhibition was -7.3%.

Regarding `O=C(NCCN1C(=O)S/C(=C\c2cccnc2)C1=O)c1cccc(OC(F)F)c1`, the inhibition was -0.3%.

As for `COc1ccc(Cl)cc1NC(=O)[C@@H]1CCCN1C(=O)c1cccs1`, the inhibition is 1%.

Regarding `C=CCn1c(SCCOc2ccc(OC)cc2)nnc1C(NC(=O)c1ccc(OC)cc1)C(C)C` (configuration not stated), the inhibition was -3.4%.

In the case of `COc1cc(/C=C/C(=O)O)cc(S(=O)(=O)Nc2ccccc2SC)c1OC`, the inhibition was 6.4%.

As for `CC(=O)c1c(C)[nH]c(C(=O)OCC(=O)Nc2sc3c(c2C#N)CCCC3)c1C`, the inhibition was 50.6% (active).

With `O=C(/C=C/c1ccc(F)cc1)NC(=S)NNC(=O)c1cccnc1`, the inhibition was -2.2%.

As for `CCOc1ccc(C(c2c(C)[nH][nH]c2=O)c2c(C)[nH][nH]c2=O)cc1OCC`, the inhibition was 71.4% (active).

On to `Cc1ccc(NC(=O)CSCC(=O)NC2CCCCC2)cc1`, for which the inhibition was -0.6%.

`CC(=O)Nc1ccc(Nc2c3ccccc3nc3ccccc23)cc1`: the inhibition is 2.2%.

In the case of `COc1ccc(Cl)cc1N(CC(=O)N1CCCCC1)S(C)(=O)=O`, the inhibition is -2.8%.

On to `COc1ccc(F)cc1C(=O)C1CCCN(C(=O)CCc2ccccn2)C1` (configuration not stated), for which the inhibition is 0.9%.

With `C(=N\N1CCN(c2ccccn2)CC1)/C1=C(N2CCOCC2)C(=C/c2ccccc2)/CC1`, the inhibition is -0.3%.

As for `O=C(Nc1cccnc1)c1cc2cc(Br)ccc2oc1=O`, the inhibition is -1.6%.

On to `O=C(CC1SC(=Nc2ccccc2)N(Cc2ccccn2)C1=O)Nc1cccc(Cl)c1` (configuration not stated), for which the inhibition was 3%.

`Cc1cccc(N2CCN(c3ccc(NC(=O)/C=C\C(=O)O)cc3)CC2)c1`: the inhibition is -4.5%.

For the compound `CCN(CC)CCN(C(=O)c1ccc(N2C(=O)CCC2=O)cc1)c1nc2cc3c(cc2s1)OCO3`, the inhibition is -2.1%.

`CC(=O)c1ccc(N2CCN(CC(=O)Nc3ccccc3N3CCOCC3)CC2)cc1`: the inhibition was -5.4%.

For the compound `C/C(=N\NC(=O)c1ccc(NS(=O)(=O)c2cccs2)cc1)c1ccc2ccccc2c1`, the inhibition is -2.7%.

As for `Cc1nc(CC(=O)NNS(=O)(=O)c2ccc(F)c(Cl)c2)cs1`, the inhibition was -6.6%.

For the compound `COc1cccc(C2CC(c3ccccc3)=NN2S(=O)(=O)c2ccccc2)c1OC` (configuration not stated), the inhibition was -5.8%.

For `C/C(=N/NC(=O)CSc1ccccn1)c1ccc([N+](=O)[O-])cc1`, the inhibition is -4.8%.

The record behind these values is PubChem BioAssay AID1135 (Sanford-Burnham Center for Chemical Genomics, 2008).
